The source of these data is PubChem BioAssay (NCATS).

The target in assay [1] is Tyrosine-protein kinase Yes (Homo sapiens) (UniProt P07947). The assay is described as follows: qHTS for small molecule inhibitors of Yes1 kinase: Primary Screen (AID 686947). Note: nearly all actives have a fitted effect of over 60% in size. Note: potency is the fitted concentration of half-maximal effect. The method, boiled down: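 Yes1 (4 nM) preincubated 20 min with compound, then 60 min room-temperature reaction with 0.1 mM ATP and 0.3 mg/mL poly(E4Y) in pH 7.5 Tris, 10 mM MgCl2. ADP measured by ADP-Glo luminescence, normalised to enzyme/no-enzyme controls.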
On the technique in general: Quantitative high-throughput screening tests each substance at several concentrations.

A short description of assay [2]: qHTS for small molecule inhibitors of Yes1 kinase: Counter Assay (AID 686950).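 Note: no kinase present so only ADP-Glo detection of a fixed ADP amount is tested; luminescence from ADP-Glo reporting ADP in a fixed ATP and ADP mixture; series mostly up to about 77 µM.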 The method, boiled down:
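Enzyme-free ADP-Glo interference check: compounds were preincubated 20 min in buffer, then an ATP/ADP mix (0.08 mM ATP, 0.02 mM ADP final) was added for 60 min at room temperature before two-step ADP-Glo luminescence detection.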

Assay [3] in a line: qHTS Assay for Identifying Gametocytocidal Compounds (AID 743244).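 For max response: actives lower the fluorescent signal which means gametocytes are killed.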 Note: potency is the fitted concentration of half-maximal effect. Conditions: P. falciparum 3D7 stage III-V gametocytes, alamarBlue, 72 h; max response: stronger effect = lower value. In short, it runs like this: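 Late gametocytes (III–V), P. falciparum 3D7; 72 h drug, then 24 h alamarBlue; resazurin reduction read by fluorescence.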

Where “and” joins values, the source holds several entries; their conditions need not be identical. Identical values can stand only once. Values without a mark were called inactive. Inconclusive results are not listed. Where a call stands in place of a potency, no number is given. Calls of active or inactive are those of the source. Calls come from the whole dose curve; as a rule, active = well fitted curve in the direction sought with a large enough effect; inconclusive = small, poorly fitted or top-dose-only effect, or another doubt; inactive = no such curve, though single readings can be large; an effect the other way counts as inactive or inconclusive.

Chain of Tyrosine-protein kinase Yes (Homo sapiens) (P07947 whole entry, looked up): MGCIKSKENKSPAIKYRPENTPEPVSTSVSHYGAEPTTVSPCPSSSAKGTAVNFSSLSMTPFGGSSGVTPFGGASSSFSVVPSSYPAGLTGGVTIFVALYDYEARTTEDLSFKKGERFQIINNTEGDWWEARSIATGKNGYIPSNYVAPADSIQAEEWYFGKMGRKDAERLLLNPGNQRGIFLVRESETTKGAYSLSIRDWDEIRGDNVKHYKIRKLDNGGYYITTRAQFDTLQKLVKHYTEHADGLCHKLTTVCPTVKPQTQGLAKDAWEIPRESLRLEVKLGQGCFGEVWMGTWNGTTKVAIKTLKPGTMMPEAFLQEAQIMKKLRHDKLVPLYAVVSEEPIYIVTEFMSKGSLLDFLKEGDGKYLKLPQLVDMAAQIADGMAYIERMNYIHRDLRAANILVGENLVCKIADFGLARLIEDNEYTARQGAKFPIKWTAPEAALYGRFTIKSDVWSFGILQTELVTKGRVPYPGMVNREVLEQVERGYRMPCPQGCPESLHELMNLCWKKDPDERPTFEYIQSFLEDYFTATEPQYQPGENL

For `O=C(Nc1cc(C(F)(F)F)cc(C(F)(F)F)c1)c1cc(Cl)ccc1O`, the Potency result in assay [1] is “inactive”. Moreover, the outcome in assay [2] was inactive.

For the compound `CC(=O)Nc1sc2c(c1-c1nc3ccccc3s1)CNC2`, the Potency entry in assay [1] was “inactive”. Besides, the result in assay [2] was inactive.

Take `CC1=C(CO)C(=O)O[C@@H]([C@@H](C)[C@H]2CC[C@H]3[C@@H]4C[C@H]5O[C@]56[C@@H](O)C=CC(=O)[C@]6(C)[C@@H]4CC[C@]23C)C1`: the Potency entry in assay [1] was “inactive”. Moreover, the compound was classed as inactive in assay [2].

On to `C=C1C(=CC=C2CCCC3(C)[C@@H]([C@H](C)C=CC=CC(O)(CC)CC)CC[C@@H]23)C[C@@H](O)C[C@@H]1O` (some centres undefined), for which the Potency entry in assay [1] is “inactive”. Besides, the outcome in assay [2] was inactive. Moreover, in assay [3], the max response is -8.25%.

As to `Cc1cc(Nc2cc(N3CCN(C)CC3)nc(C=Cc3ccccc3)n2)n[nH]1`, the Potency in assay [1] is 30.7 nM (active). Besides, the outcome in assay [2] was inactive.

Turning to `O=C(O)c1ccc2c(c1)nc(Nc1cccc(Cl)c1)c1ccncc12`, the Potency in assay [1] is 487 nM (active). Also, in assay [2], the compound was classed as inactive.

As to `Cc1cc(Nc2cc(NC(=O)c3c(Cl)cccc3Cl)ccn2)nc(N)n1`, in assay [1], the Potency is 194 nM (active). In addition, the compound was classed as inactive in assay [2].

`CCC[C@H](NC(=O)C(C#N)=Cc1cccc(Br)n1)c1ccccc1`: the Potency entry in assay [1] was “inactive”. Further, the result in assay [2] was inactive.

For `Cc1[nH]c2ccccc2c1CCNCc1ccc(C=CC(=O)NO)cc1`, the Potency in assay [1] was 13700 nM (active). Besides, the compound was called inactive in assay [2].

Take `Cc1ccc(C(N)=O)cc1Nc1nccc(-c2cn(C(C)C)c3cnccc23)n1`: the Potency in assay [1] is 547 nM (active). Besides, the compound was called inactive in assay [2].

As to `COc1cc2c(Oc3ccc(-c4cnc(Nc5ccc(F)cc5)n(C)c4=O)cc3F)ccnc2cc1OCCCN1CCOCC1`, in assay [1], the Potency is 137 nM (active). Besides, the outcome in assay [2] was inactive.

For `COc1ccc2c(c1)CC[C@@H](CN(C)CC(=O)O)[C@H]2c1ccccc1`, the Potency result in assay [1] was “inactive”. Also, the call in assay [2] was inactive.

On to `Cc1cccc(C=NNc2cc(N3CCOCC3)nc(OCCc3ccccn3)n2)c1`, for which the Potency result in assay [1] is “inactive”. For the same compound, in assay [2], the result was inactive.

As for `O=C(C=Cc1cccnc1)NCCCCC1CCN(C(=O)c2ccccc2)CC1`, the Potency result in assay [1] is “inactive”. The result in assay [2] was inactive.

For `O=C(NCCS(=O)(=O)c1ccc(C(F)(F)F)cn1)c1ccc(Cl)cc1`, the Potency entry in assay [1] is “inactive”. For the same compound, the outcome in assay [2] was inactive.

`CN(C)CCCN=c1c2ccccc2n(C)c2[nH]c(=O)n(C)c(=O)c12`: the Potency entry in assay [1] was “inactive”. Besides, the result in assay [2] was inactive.

As for `O=C(C=Cc1cccc(S(=O)(=O)Nc2ccccc2)c1)NO`, the Potency in assay [1] was 1.7 nM (active). Also, the compound was called inactive in assay [2].

Take `CC1(C)OC2=C(C(=O)c3ccccc3C2=O)[C@H](NCc2ccccc2)[C@H]1O`: the Potency result in assay [1] is “inactive”. Also, the outcome in assay [2] was inactive.

With `CC(NCc1ccc2c(c1)nc(NC(=O)c1ccc(-c3cn[nH]c3)s1)n2CC(C)(C)O)C(C)(C)C` (centres undefined), the Potency in assay [1] was 5.5 nM (active) and 0.2 nM (active). Further, the outcome in assay [2] was inactive.

Turning to `O=C(O)c1ccc2cc(-c3ccc(O)c(C45CC6CC(CC(C6)C4)C5)c3)ccc2c1`, in assay [1], the Potency result is “inactive”. Further, in assay [2], the compound was called inactive.

For the compound `O=C(O)[C@H](Cc1c[nH]c2ccccc12)N1C(=O)c2ccccc2C1=O`, in assay [1], the Potency entry is “inactive”. The compound was classed as inactive in assay [2]. The max response in assay [3] is 33.4%.

`Fc1cc(-c2cccc3ncc(-c4cnn(C5CCNCC5)c4)nc23)cc(F)c1CN1CCOCC1`: the Potency in assay [1] is 308 nM (active). Moreover, in assay [2], the compound was classed as inactive.

With `C=CC(=O)Nc1cc2c(Nc3ccc(F)c(Cl)c3)ncnc2cc1C#CC(C)(C)N1CCN(C)CC1`, the Potency in assay [1] was 97.2 nM (active); in assay [3] it was 18.7 µM (active). In assay [2], the outcome was inactive.

`Cc1ccc(C(=O)Nc2cccc(C(F)(F)F)c2)cc1-c1ccc2nc(NCCN3CCOCC3)ncc2c1`: the Potency in assay [1] was 7.7 nM (active). In addition, the result in assay [2] was inactive.

For the compound `COc1cc(C(C)C)c2c(c1)S(=O)(=O)N(COc1cc(=O)n3cccc(OCCN4CCCCC4)c3n1)C2=O`, the Potency result in assay [1] is “inactive”. Also, in assay [2], the result was inactive.

For `Nc1ccccc1NC(=O)c1ccc(CNc2nccc(-c3cccnc3)n2)cc1`, in assay [1], the Potency entry was “inactive”. Besides, in assay [2], the compound was classed as inactive.

Turning to `N#Cc1c(O)c2c(-c3ccc(-c4ccccc4O)cc3)csc2[nH]c1=O`, the Potency entry in assay [1] is “inactive”. Further, the outcome in assay [2] was inactive.

In the case of `C[C@]1(CO)CN(c2cc(C(=O)Nc3ccc4c(c3)-c3c(c(C(N)=O)nn3-c3ccc(F)cc3)CC4)c(Cl)cn2)C[C@@]1(C)CO`, the Potency entry in assay [1] was “inactive”. Besides, in assay [2], the outcome was inactive. Further, in assay [3], the max response was -20.6%.

Turning to `CC[C@@H]1C(=O)N(C)c2cnc(Nc3ccc(C(=O)NC4CCC(N5CCN(CC6CC6)CC5)CC4)cc3OC)nc2N1C(C)C` (some centres undefined), the Potency entry in assay [1] is “inactive”. For the same compound, the compound was classed as inactive in assay [2]. Besides, the Potency in assay [3] is 7.43 µM (active).

For `Clc1ccc2ncc(-c3cccc(NC4CNC4)n3)n2c1`, in assay [1], the Potency is 274 nM (active). In addition, in assay [2], the compound was classed as inactive. The max response in assay [3] was -0.805%.

Take `O=C(C=Cc1c(C(=O)O)[nH]c2cc(Cl)cc(Cl)c12)Nc1ccccc1`: in assay [1], the Potency result was “inactive”. For the same compound, the compound was called inactive in assay [2]. The max response in assay [3] is 20.3%.

For `COc1ccc(OC)c(-c2nnc3ccc(-c4ccc(OC)c(O[C@@H]5CCOC5)c4)nn23)c1`, in assay [1], the Potency entry is “inactive”. Further, the result in assay [2] was inactive. The max response in assay [3] is -15.7%.

For `CC(C)(C)OC(=O)Nc1ccc(-c2cc(C(=O)NCCCCCCC(=O)NO)no2)cc1`, in assay [1], the Potency result is “inactive”. Further, the result in assay [2] was inactive. Moreover, the Potency in assay [3] was 9.35 µM (active).

For `CN1CCN(c2ccc3nc(-c4c(N)c5c(F)cccc5[nH]c4=O)[nH]c3c2)CC1`, in assay [2], the result was inactive.

For the compound `O=C(NC1CCNCC1)c1[nH]ncc1NC(=O)c1c(Cl)cccc1Cl`, the Potency entry in assay [1] was “inactive”. Further, the result in assay [2] was inactive. The Potency in assay [3] is 1.32 µM (active) and 2.64 µM (active).
